This is an account of results in paper PMC7862700, “An all-to-all approach to the identification of sequence-specific readers for epigenetic DNA modifications on cytosine”.

Holding throughout (assay): DAPPL (digital affinity profiling via proximity ligation, sequencing); 10 mM Tris-HCl pH 7.5, 50 mM NaCl, 1 mM DTT, 4% glycerol, room temperature, 30 min; GST-TFs on glutathione beads, 16-mer random dsDNA library, 0.1% formaldehyde crosslink after washing; high values mean tight binding
The target in assay [1] is T1, FEV (Homo sapiens, UniProt Q99581 1-238).
T1 sequence: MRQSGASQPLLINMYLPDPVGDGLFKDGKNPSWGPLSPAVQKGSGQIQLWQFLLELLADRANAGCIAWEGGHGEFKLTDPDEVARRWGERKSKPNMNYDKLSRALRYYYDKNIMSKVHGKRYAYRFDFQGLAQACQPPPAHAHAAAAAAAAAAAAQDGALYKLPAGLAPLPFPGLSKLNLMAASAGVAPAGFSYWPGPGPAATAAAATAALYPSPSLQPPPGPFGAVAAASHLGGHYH
The following applies: protein: recombinant; tags: N-terminal GST; dsDNA, one strand shown. The method, boiled down:
(§1)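 Pools were built from human transcription factors expressed in yeast as GST fusions, captured on glutathione beads and DNA-barcoded, along with a tag-only sample. Incubation with 200 nmole of a 16-mer random double-stranded DNA library lasted 30 min at room temperature in Tris/NaCl/DTT/glycerol buffer, and was followed by washing, 0.1% formaldehyde crosslinking, proximity ligation, PCR amplification and Illumina NextSeq500 sequencing. Binding signal is the quotient of each hexamer's read frequency for a factor and its frequency for the tag-only sample.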

In assay [2] the target is ETV5 (Homo sapiens, UniProt P41161 1-510). The following applies: protein: recombinant; tags: N-terminal GST; dsDNA, one strand shown. Put shortly:
as §1

The target of assay [3] is HSF1 (Homo sapiens, UniProt Q00613 1-529). To be noted: protein: recombinant; tags: N-terminal GST; chain copies: 3; dsDNA, one strand shown. Put shortly:
as §1

Assay [4] deals with T2, SPIC (Homo sapiens, UniProt Q8N5J4 1-248).
T2 sequence: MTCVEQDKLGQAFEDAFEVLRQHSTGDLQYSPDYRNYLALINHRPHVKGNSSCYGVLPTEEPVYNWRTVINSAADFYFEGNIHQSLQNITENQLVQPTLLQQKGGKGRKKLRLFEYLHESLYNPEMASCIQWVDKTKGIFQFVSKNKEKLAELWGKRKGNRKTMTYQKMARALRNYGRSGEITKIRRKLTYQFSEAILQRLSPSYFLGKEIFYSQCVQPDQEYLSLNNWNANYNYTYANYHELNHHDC
The following applies: protein: recombinant; tags: N-terminal GST; dsDNA, one strand shown. Put shortly:
as §1

The target of assay [5] is ELF4 (Homo sapiens, UniProt Q99607 1-663). The following applies: protein: recombinant; tags: N-terminal GST; dsDNA, one strand shown. The method, boiled down: as §1
ELF4, sequence (Q99607 whole entry): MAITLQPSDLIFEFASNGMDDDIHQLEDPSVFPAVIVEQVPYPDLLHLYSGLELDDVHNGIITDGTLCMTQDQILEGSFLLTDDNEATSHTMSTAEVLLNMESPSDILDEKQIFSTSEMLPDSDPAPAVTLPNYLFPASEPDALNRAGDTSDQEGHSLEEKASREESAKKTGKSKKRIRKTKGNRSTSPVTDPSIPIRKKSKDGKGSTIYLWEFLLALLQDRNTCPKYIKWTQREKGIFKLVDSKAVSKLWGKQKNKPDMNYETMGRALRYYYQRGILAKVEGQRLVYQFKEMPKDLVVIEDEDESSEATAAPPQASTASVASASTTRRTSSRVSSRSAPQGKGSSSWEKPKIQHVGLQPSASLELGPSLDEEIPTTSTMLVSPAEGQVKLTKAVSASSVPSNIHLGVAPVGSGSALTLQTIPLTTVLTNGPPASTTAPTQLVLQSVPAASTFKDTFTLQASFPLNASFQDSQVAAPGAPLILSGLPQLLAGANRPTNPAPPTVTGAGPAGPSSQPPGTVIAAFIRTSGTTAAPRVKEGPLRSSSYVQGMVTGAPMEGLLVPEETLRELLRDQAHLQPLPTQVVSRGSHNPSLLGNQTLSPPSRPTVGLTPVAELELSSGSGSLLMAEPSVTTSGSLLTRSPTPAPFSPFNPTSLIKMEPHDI
Assay [6] concerns the target T3, ELK4 (Homo sapiens, UniProt P28324-2 1-405).
T3 sequence: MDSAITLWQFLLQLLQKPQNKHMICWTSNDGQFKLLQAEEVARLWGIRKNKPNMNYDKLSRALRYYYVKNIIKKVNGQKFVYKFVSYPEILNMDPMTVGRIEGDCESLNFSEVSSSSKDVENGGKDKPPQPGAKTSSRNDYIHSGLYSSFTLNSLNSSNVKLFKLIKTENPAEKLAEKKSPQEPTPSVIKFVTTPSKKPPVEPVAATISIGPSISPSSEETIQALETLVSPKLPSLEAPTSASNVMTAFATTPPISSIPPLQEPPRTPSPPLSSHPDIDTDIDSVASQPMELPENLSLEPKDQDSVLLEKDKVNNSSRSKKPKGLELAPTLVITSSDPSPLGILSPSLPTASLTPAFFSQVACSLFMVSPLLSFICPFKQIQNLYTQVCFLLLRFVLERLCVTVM
The following applies: protein: recombinant; tags: N-terminal GST; dsDNA, one strand shown. The method, boiled down: as §1

For assay [7], the target named is T4, ETV2 (Homo sapiens, UniProt O00321 1-342).
T4 sequence: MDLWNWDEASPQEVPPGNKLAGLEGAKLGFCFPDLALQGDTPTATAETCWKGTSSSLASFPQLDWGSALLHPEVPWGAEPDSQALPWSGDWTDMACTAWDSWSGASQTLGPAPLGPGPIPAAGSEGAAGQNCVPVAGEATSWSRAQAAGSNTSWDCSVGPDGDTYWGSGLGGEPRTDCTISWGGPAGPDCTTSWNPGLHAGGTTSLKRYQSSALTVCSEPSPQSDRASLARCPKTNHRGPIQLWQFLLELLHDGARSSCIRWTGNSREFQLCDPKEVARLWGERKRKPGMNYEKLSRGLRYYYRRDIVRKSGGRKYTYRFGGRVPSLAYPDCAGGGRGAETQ
To be noted: protein: recombinant; tags: N-terminal GST; dsDNA, one strand shown. Put shortly: as §1

In assay [8] the target is T5, ELF3 (Homo sapiens, UniProt P78545 1-371).
T5 sequence: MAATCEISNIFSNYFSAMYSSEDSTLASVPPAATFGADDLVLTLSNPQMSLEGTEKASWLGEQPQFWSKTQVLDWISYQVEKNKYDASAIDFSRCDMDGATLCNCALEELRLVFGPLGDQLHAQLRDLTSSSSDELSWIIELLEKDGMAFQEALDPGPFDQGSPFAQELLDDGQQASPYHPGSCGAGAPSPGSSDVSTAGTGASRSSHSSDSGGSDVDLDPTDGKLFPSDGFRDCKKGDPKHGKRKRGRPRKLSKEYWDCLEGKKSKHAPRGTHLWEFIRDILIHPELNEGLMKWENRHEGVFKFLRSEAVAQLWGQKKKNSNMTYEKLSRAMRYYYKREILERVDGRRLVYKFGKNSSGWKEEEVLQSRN
To be noted: protein: recombinant; tags: N-terminal GST; dsDNA, one strand shown. The method, boiled down: as §1

The target of assay [9] is CRX (Homo sapiens, UniProt O43186 1-299). The following applies: protein: recombinant; tags: N-terminal GST; dsDNA, one strand shown. Put shortly:
as §1

Assay [10] addresses ETV1 (Homo sapiens, UniProt P50549 1-477). The following applies: protein: recombinant; tags: N-terminal GST; dsDNA, one strand shown. The method, boiled down: as §1

ETV5, sequence (P41161 whole entry): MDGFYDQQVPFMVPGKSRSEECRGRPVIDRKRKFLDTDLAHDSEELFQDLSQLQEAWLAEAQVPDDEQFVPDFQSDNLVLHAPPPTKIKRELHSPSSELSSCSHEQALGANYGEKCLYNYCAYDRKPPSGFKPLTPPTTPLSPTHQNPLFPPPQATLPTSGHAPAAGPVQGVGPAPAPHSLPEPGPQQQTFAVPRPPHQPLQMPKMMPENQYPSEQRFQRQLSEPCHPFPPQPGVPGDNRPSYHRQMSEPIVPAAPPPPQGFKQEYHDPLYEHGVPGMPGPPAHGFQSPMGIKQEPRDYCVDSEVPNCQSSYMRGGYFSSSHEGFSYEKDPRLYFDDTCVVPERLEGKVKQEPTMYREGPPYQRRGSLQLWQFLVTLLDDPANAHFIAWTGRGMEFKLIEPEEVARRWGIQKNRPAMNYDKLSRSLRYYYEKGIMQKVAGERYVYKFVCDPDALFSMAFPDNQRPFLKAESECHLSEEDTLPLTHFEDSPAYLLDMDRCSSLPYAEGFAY
CRX, sequence (O43186 whole entry): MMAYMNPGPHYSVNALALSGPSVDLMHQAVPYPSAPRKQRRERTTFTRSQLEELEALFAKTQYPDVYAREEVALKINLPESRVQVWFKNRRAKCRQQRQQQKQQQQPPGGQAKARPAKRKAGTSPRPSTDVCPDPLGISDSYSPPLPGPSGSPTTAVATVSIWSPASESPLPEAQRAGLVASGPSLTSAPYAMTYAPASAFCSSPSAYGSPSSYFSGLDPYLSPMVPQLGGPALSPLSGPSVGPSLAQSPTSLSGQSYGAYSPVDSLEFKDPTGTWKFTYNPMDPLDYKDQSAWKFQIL
HSF1, sequence (Q00613 whole entry): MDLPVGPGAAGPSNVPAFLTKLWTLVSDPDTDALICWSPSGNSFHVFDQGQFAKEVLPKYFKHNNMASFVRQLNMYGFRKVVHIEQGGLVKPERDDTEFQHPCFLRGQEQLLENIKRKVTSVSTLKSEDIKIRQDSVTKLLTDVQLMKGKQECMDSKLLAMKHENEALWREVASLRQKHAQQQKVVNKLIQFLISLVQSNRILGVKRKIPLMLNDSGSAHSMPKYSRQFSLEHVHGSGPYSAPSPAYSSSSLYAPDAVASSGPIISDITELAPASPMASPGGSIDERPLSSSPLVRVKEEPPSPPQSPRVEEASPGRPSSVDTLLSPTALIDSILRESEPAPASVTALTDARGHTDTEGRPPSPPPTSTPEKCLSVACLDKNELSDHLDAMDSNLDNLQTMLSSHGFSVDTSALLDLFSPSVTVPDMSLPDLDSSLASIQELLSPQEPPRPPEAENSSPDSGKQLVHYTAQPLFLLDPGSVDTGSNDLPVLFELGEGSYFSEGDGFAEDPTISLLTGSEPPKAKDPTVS
ETV1, sequence (P50549 whole entry): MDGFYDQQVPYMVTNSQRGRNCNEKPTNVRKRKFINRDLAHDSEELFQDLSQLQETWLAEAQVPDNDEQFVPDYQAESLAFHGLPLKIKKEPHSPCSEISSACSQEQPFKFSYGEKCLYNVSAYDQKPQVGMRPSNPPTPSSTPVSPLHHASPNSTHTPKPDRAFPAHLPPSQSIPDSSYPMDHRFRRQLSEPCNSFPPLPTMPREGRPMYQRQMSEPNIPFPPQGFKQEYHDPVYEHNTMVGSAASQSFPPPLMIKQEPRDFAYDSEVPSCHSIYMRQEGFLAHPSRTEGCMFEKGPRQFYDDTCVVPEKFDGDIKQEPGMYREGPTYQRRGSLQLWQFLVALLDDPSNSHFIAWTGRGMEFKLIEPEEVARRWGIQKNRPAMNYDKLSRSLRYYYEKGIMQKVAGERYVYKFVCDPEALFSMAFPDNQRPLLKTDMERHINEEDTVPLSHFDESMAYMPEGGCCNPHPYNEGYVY

Consider TCTTGC, for which the binding signal in assay [1] was 1.24 fold enrichment (6-mer frequency, TF over GST control); in [2], 1.39 fold enrichment (6-mer frequency, TF over GST control); in [3], 1.2 fold enrichment (6-mer frequency, TF over GST control); in [4], 1.36 fold enrichment (6-mer frequency, TF over GST control); in assay [5], 1.32 fold enrichment (6-mer frequency, TF over GST control); in assay [6], 1.3 fold enrichment (6-mer frequency, TF over GST control). Moreover, the binding signal in [7] is 1.36 fold enrichment (6-mer frequency, TF over GST control); in assay [8], 1.4 fold enrichment (6-mer frequency, TF over GST control); in assay [9], 1.21 fold enrichment (6-mer frequency, TF over GST control); in assay [10] it was 1.4 fold enrichment (6-mer frequency, TF over GST control).

As to AAGATT, the binding signal in [1] is 1.06 fold enrichment (6-mer frequency, TF over GST control); in assay [2] it was 1.25 fold enrichment (6-mer frequency, TF over GST control); in assay [3], 2.11 fold enrichment (6-mer frequency, TF over GST control); in assay [4] it was 1.12 fold enrichment (6-mer frequency, TF over GST control); in [5], 1.22 fold enrichment (6-mer frequency, TF over GST control); in [6], 1.35 fold enrichment (6-mer frequency, TF over GST control). Besides, the binding signal was 1.16 fold enrichment (6-mer frequency, TF over GST control) in assay [7]; 1.08 fold enrichment (6-mer frequency, TF over GST control) in [8]; 2.4 fold enrichment (6-mer frequency, TF over GST control) in assay [9]; 1.18 fold enrichment (6-mer frequency, TF over GST control) in assay [10].

Consider GCTTAC, for which the binding signal in [1] was 1.15 fold enrichment (6-mer frequency, TF over GST control); in [2] it was 1.12 fold enrichment (6-mer frequency, TF over GST control); in [3] it was 1.44 fold enrichment (6-mer frequency, TF over GST control); in assay [4] it was 1.21 fold enrichment (6-mer frequency, TF over GST control); in assay [5], 1.1 fold enrichment (6-mer frequency, TF over GST control); in assay [6] it was 1.1 fold enrichment (6-mer frequency, TF over GST control). Besides, the binding signal was 1.22 fold enrichment (6-mer frequency, TF over GST control) in [7]; 1.4 fold enrichment (6-mer frequency, TF over GST control) in assay [8]; 2.01 fold enrichment (6-mer frequency, TF over GST control) in assay [9]; 1.22 fold enrichment (6-mer frequency, TF over GST control) in assay [10].

In the case of GTTTCT, the binding signal in assay [1] is 1.16 fold enrichment (6-mer frequency, TF over GST control); in [2], 1.24 fold enrichment (6-mer frequency, TF over GST control); in [3] it was 1.84 fold enrichment (6-mer frequency, TF over GST control); in assay [4], 1.28 fold enrichment (6-mer frequency, TF over GST control); in [5], 1.28 fold enrichment (6-mer frequency, TF over GST control); in assay [6], 1.15 fold enrichment (6-mer frequency, TF over GST control). The binding signal in [7] is 1.25 fold enrichment (6-mer frequency, TF over GST control); in [8] it was 1.2 fold enrichment (6-mer frequency, TF over GST control); in [9] it was 1.15 fold enrichment (6-mer frequency, TF over GST control); in assay [10], 1.33 fold enrichment (6-mer frequency, TF over GST control).

In the case of TTTCAC, the binding signal in assay [1] was 1.37 fold enrichment (6-mer frequency, TF over GST control); in [2], 1.37 fold enrichment (6-mer frequency, TF over GST control); in [3], 1.23 fold enrichment (6-mer frequency, TF over GST control); in assay [4], 1.17 fold enrichment (6-mer frequency, TF over GST control); in [5], 1.43 fold enrichment (6-mer frequency, TF over GST control); in assay [6] it was 1.52 fold enrichment (6-mer frequency, TF over GST control). For the same sequence, the binding signal was 1.35 fold enrichment (6-mer frequency, TF over GST control) in [7]; 1.26 fold enrichment (6-mer frequency, TF over GST control) in [8]; 1.14 fold enrichment (6-mer frequency, TF over GST control) in [9]; 1.42 fold enrichment (6-mer frequency, TF over GST control) in [10].

As to GTATAT, the binding signal in assay [1] is 1.06 fold enrichment (6-mer frequency, TF over GST control); in assay [2], 1.19 fold enrichment (6-mer frequency, TF over GST control); in assay [3] it was 1.04 fold enrichment (6-mer frequency, TF over GST control); in assay [4] it was 1.18 fold enrichment (6-mer frequency, TF over GST control); in assay [5], 1.17 fold enrichment (6-mer frequency, TF over GST control); in [6] it was 1.21 fold enrichment (6-mer frequency, TF over GST control). Moreover, the binding signal is 1.12 fold enrichment (6-mer frequency, TF over GST control) in assay [7]; 1.02 fold enrichment (6-mer frequency, TF over GST control) in assay [8]; 1.07 fold enrichment (6-mer frequency, TF over GST control) in assay [9]; 1.18 fold enrichment (6-mer frequency, TF over GST control) in [10].

Turning to TATTGT, the binding signal in assay [1] was 1.26 fold enrichment (6-mer frequency, TF over GST control); in assay [2], 1.33 fold enrichment (6-mer frequency, TF over GST control); in [3], 1.27 fold enrichment (6-mer frequency, TF over GST control); in assay [4], 1.45 fold enrichment (6-mer frequency, TF over GST control); in [5], 1.24 fold enrichment (6-mer frequency, TF over GST control); in assay [6], 1.36 fold enrichment (6-mer frequency, TF over GST control). Further, the binding signal in [7] is 1.32 fold enrichment (6-mer frequency, TF over GST control); in [8] it was 1.23 fold enrichment (6-mer frequency, TF over GST control); in [9], 1.47 fold enrichment (6-mer frequency, TF over GST control); in [10], 1.25 fold enrichment (6-mer frequency, TF over GST control).

For TATTTT, the binding signal in assay [1] was 1.23 fold enrichment (6-mer frequency, TF over GST control); in [2], 1.39 fold enrichment (6-mer frequency, TF over GST control); in [3], 1.5 fold enrichment (6-mer frequency, TF over GST control); in [4], 1.42 fold enrichment (6-mer frequency, TF over GST control); in assay [5], 1.4 fold enrichment (6-mer frequency, TF over GST control); in assay [6] it was 1.49 fold enrichment (6-mer frequency, TF over GST control). The binding signal in [7] is 1.45 fold enrichment (6-mer frequency, TF over GST control); in assay [8], 1.36 fold enrichment (6-mer frequency, TF over GST control); in [9], 1.77 fold enrichment (6-mer frequency, TF over GST control); in assay [10], 1.48 fold enrichment (6-mer frequency, TF over GST control).
